Test results from PubChem BioAssay (Tox21).
Values joined by “and” are separate entries in the source; they are usually repeats but may differ in a detail not shown here. Identical values can stand only once. Inconclusive results are not listed. A structure can be active in one record and inactive in another. Active and inactive are the calls of the source. Calls follow the shape of the dose curve; as a rule, active = well fitted curve in the direction sought with a large enough effect in the repeat runs; inconclusive = weak or mixed curves; inactive = no such curve, though single readings can be large; an effect the other way counts as inactive or inconclusive.

Tests used:
[1] = A CellTox Green Cytotoxicity Assay to monitor cytotoxicity in HEK293 cells - 40 hour (AID 1224871); also: nearly all actives have a fitted effect of over 45% in size; also: potency is read from the fitted curve at half-maximal effect
Summary of the method: (§1)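 Dead-cell fluorescence measured kinetically: asymmetric cyanine dye, HEK293, 600 cells/well, 5 h settle, 23 nL cpd/DMSO, 37 C, reads 0–40 h every 8 h.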

[2] = qHTS RealTime-Glo MT Cell Viability Assay in HEK293 cells - 16 hour (AID 1224872); also: nearly all actives have a fitted effect of over 50% in size; also: potency is read from the fitted curve at half-maximal effect; as to activity change, negative = cytotoxicity: top concentration of the series differs between compounds
Summary of the method: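 Assay medium contained NanoLuc luciferase plus cell-permeant prosubstrate, added with HEK293 cells at 600 cells/well. After 5 h at 37 C/5% CO2 compounds were added; plates stayed at 37 C for 40 h with serial luminescence reads.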

[3] = qHTS RealTime-Glo MT Cell Viability Assay in HepG2 cells - 8 hour (AID 1224873); also: nearly all actives have a fitted effect of over 55% in size; also: potency is read from the fitted curve at half-maximal effect
Summary of the method: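 HepG2 cells (600/well) mixed with RealTime-Glo MT reagent, settled 5 h at 37 C/5% CO2 before compound addition. Nonlytic NanoLuc luminescence from viable-cell prosubstrate reduction read repeatedly during 40 h treatment at 37 C.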

[4] = qHTS RealTime-Glo MT Cell Viability Assay in HEK293 cells - 40 hour (AID 1224874); details: RealTime-Glo luminescence; max response: stronger effect = lower value; also: nearly all actives have a fitted effect of over 50% in size; also: potency is read from the fitted curve at half-maximal effect
Summary of the method: (§2)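 600 HEK293 cells per well, dispensed already mixed with RealTime-Glo MT reagents. Compound dosing came 5 h later. The same wells were read for luminescence at 0, 8, 16, 24, 32 and 40 h of exposure at 37 C.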

[5] = A CellTox Green Cytotoxicity Assay to monitor cytotoxicity in HEK293 cells - 24 hour (AID 1224875); also: nearly all actives have a fitted effect of over 45% in size; also: potency is read from the fitted curve at half-maximal effect; as to activity change: series mostly up to about 77 µM
Summary of the method: as §1

[6] = A CellTox Green Cytotoxicity Assay to monitor cytotoxicity in HepG2 cells - 16 hour (AID 1224876); also: nearly all actives have a fitted effect of over 45% in size; also: potency is read from the fitted curve at half-maximal effect
Summary of the method: (§3)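 First, HepG2 cells (600/well) mixed with reagent were plated; second, after 5 h at 37 C they received compounds via pintool; third, fluorescence was measured at 0 h through 40 h at 8 h intervals.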

[7] = qHTS RealTime-Glo MT Cell Viability Assay in HepG2 cells - 32 hour (AID 1224877); also: nearly all actives have a fitted effect of over 55% in size; also: potency is read from the fitted curve at half-maximal effect
Summary of the method: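 qHTS, HepG2, 600 cells/well, RealTime-Glo (NanoLuc + prosubstrate) added with cells; 5 h preincubation; DMSO compound addition; 37 C; luminescence at 0/8/16/24/32/40 h.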

[8] = A CellTox Green Cytotoxicity Assay to monitor cytotoxicity in HepG2 cells - 24 hour (AID 1224878); also: nearly all actives have a fitted effect of over 45% in size; also: potency is read from the fitted curve at half-maximal effect
Summary of the method: as §3

[9] = A CellTox Green Cytotoxicity Assay to monitor cytotoxicity in HepG2 cells - 40 hour (AID 1224879); also: nearly all actives have a fitted effect of over 40% in size; also: potency is read from the fitted curve at half-maximal effect
Summary of the method: as §3

[10] = qHTS RealTime-Glo MT Cell Viability Assay in HEK293 cells - 0 hour (AID 1224880)
Summary of the method: as §2
% is scaled to controls: 0 for no effect and ±100 for the full control effect.

Cc1cc(-n2nc3ccc(Cl)cc3n2)c(O)c(C(C)(C)C)c1
inactive: Potency [1] | Potency [2] | Potency [3] | max response [4] -5.47% | Potency [5] | Potency [6] | Potency [7] | Potency [8] | Potency [9] | Potency [10]

CCCNCCC
inactive: Potency [1] | Potency [2] | Potency [3] | max response [4] -5.51% | Potency [5] | Potency [6] | Potency [7] | Potency [8] | Potency [9] | Potency [10]

CC(C)NC[C@@H](O)COc1ccc(CC(N)=O)cc1
inactive: Potency [1] | Potency [2] | Potency [3] | max response [4] -0.295% | Potency [5] | Potency [6] | Potency [7] | Potency [8] | Potency [9] | Potency [10]

OC[C@@H](O)[C@@H](O)CO
inactive: Potency [1] | Potency [2] | Potency [3] | max response [4] 7.59% | Potency [5] | Potency [6] | Potency [7] | Potency [8] | Potency [9] | Potency [10]

CC(=O)c1ccc(C(C)=O)cc1
inactive: Potency [1] | Potency [2] | Potency [3] | max response [4] -3.34% | Potency [5] | Potency [6] | Potency [7] | Potency [8] | Potency [9] | Potency [10]

O=C(O)Cc1ccccc1Nc1c(Cl)cccc1Cl
inactive: Potency [1] | Potency [2] | Potency [3] | max response [4] 15.1% and 6.54% | Potency [5] | Potency [6] | Potency [7] | Potency [8] | Potency [9] | Potency [10]

CCc1ccc(Br)cc1
inactive: Potency [1] | Potency [2] | Potency [3] | max response [4] 5.1% | Potency [5] | Potency [6] | Potency [7] | Potency [8] | Potency [9] | Potency [10]

O=C1c2ccccc2C(=O)N1SC1CCCCC1
active: Potency [1] 12.3 µM and 21.9 µM | Potency [2] 34.6 µM and 38.9 µM | Potency [3] 38.9 µM | Potency [4] 21.9 µM and 38.9 µM | Potency [5] 13.8 µM and 34.7 µM | Potency [6] 43.6 µM | Potency [7] 43.6 µM | Potency [8] 21.9 µM | Potency [9] 24.5 µM
inactive: Potency [10]

Nc1nc2c(ncn2COCCO)c(=O)[nH]1
inactive: Potency [1] | Potency [2] | Potency [3] | max response [4] 0.456% | Potency [5] | Potency [6] | Potency [7] | Potency [8] | Potency [9] | Potency [10]

NC[C@H]1O[C@H](O[C@H]2[C@H](O[C@@H]3O[C@H](CO)[C@@H](O)[C@H]3O)C(O)[C@H](N)C[C@@H]2N)[C@H](N)[C@@H](O)[C@@H]1O (stereo not given in full)
inactive: cytotoxicity increase [1] -12.4% [at 6.97 µM] | activity change, negative = cytotoxicity [2] 3.13% [at 6.97 µM] | viability change, negative = cytotoxic [3] 2.91% [at 6.97 µM] | max response [4] 4.82% | activity change [5] -9.09% [at 6.97 µM, stronger effect = higher value] | cytotoxicity increase [6] 11% [at 6.97 µM] | activity change, negative = cytotoxic [7] 0.467% [at 6.97 µM] | cytotoxicity [8] 9.58% [at 6.97 µM] | cytotoxicity increase [9] 9.38% [at 6.97 µM] | activity change, negative = cytotoxicity [10] 10.7% [at 6.97 µM]

C=CCn1c(=O)n(CC=C)c(=O)n(CC=C)c1=O
inactive: Potency [1] | Potency [2] | Potency [3] | max response [4] -5.88% | Potency [5] | Potency [6] | Potency [7] | Potency [8] | Potency [9] | Potency [10]

CCCCCCCCCCCC(=O)OCC(C)OC(=O)CCCCC(=O)O (stereo not given)
inactive: Potency [1] | Potency [2] | Potency [3] | max response [4] 14.1% | Potency [5] | Potency [6] | Potency [7] | Potency [8] | Potency [9] | Potency [10]

NC(=O)c1cccc([N+](=O)[O-])c1
inactive: Potency [1] | Potency [2] | Potency [3] | max response [4] -0.169% | Potency [5] | Potency [6] | Potency [7] | Potency [8] | Potency [9] | Potency [10]

O=[N+]([O-])c1cccc(C(F)(F)F)c1
inactive: Potency [1] | Potency [2] | Potency [3] | max response [4] 7.87% | Potency [5] | Potency [6] | Potency [7] | Potency [8] | Potency [9] | Potency [10]

Oc1c(I)cc(Cl)c2cccnc12
inactive: Potency [2] | Potency [3] | Potency [5] | Potency [6] | Potency [7] | Potency [8] | Potency [10]
12.3 µM (active) and inactive: Potency [1]
active: Potency [4] 24.5 µM | Potency [9] 34.6 µM and 5.35 µM

Clc1sc(Cl)c(Cl)c1Cl
inactive: Potency [1] | Potency [2] | Potency [3] | max response [4] 7.4% | Potency [5] | Potency [6] | Potency [7] | Potency [8] | Potency [9] | Potency [10]

Cc1c(F)c(N2CCNC(C)C2)cc2c1c(=O)c(C(=O)O)cn2C1CC1 (stereo not given)
inactive: Potency [1] | Potency [2] | Potency [3] | max response [4] 11.8% | Potency [5] | Potency [6] | Potency [7] | Potency [8] | Potency [9] | Potency [10]

CN(C)Cc1cc(C(C)(C)C)c(O)c(C(C)(C)C)c1
inactive: Potency [1] | Potency [2] | Potency [3] | max response [4] -1.74% | Potency [5] | Potency [6] | Potency [7] | Potency [8] | Potency [9] | Potency [10]
